Measured values from PubChem BioAssay (NCATS).
Several values for one entry are separate records, joined by “and”; a condition that tells them apart may be missing. Equal values may be shown once. A number with no mark means an inactive call. Inconclusive results are not listed. Activity calls are given as the source filed them. Unless noted, calls come from the whole dose curve; as a rule, active = well fitted curve in the direction sought with a large enough effect; inconclusive = small, poorly fitted or top-dose-only effect, or another doubt; inactive = no such curve, though single readings can be large; an effect the other way counts as inactive or inconclusive.

How the values were obtained:
[1] = qHTS assay for small molecule agonists of the antioxidant response element (ARE) signaling pathway (AID 651741; active = well fitted activation curve with a large enough effect in the signal ratio; the % refers to the signal ratio; note: potency is the fitted concentration of half-maximal effect; for activation: % of control where 0% means no effect)
In short: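 Beta-lactamase reporter expression driven by the antioxidant response element in HepG2 cells was detected by fluorescence with LiveBLAzer B/G FRET substrate (2 h, room temperature) following 16 h compound treatment at 37 C.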

[2] = qHTS assay for small molecule activators of the p53 signaling pathway (AID 651743; active = well fitted activation curve with a large enough effect in the signal ratio, not every such curve was filed as active; the % refers to the signal ratio; note: potency is the fitted concentration of half-maximal effect; for activation: series mostly up to about 92 µM; % of control where 0% means no effect); settings: HCT-116 p53RE-bla, beta-lactamase FRET ratio, 16 h; activation: active compounds read high
In short: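 Here HCT-116 cells with an integrated p53-responsive beta-lactamase gene were incubated with compounds (16 hours, 37 C) after a 5-hour plating period; beta-lactamase activity was detected as fluorescence intensity via B/G FRET substrate.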

[3] = qHTS assay for small molecule activators of the nuclear factor-kappa B (NF-kB) signaling pathway (AID 651749; active = well fitted activation curve with a large enough effect in the signal ratio; the % refers to the signal ratio; note: series mostly up to about 77 µM; % of control where 0% means no effect); settings: NF-kB-bla ME-180 cells, beta-lactamase FRET ratio, 16 h; active compounds read high
In short: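 Beta-lactamase reporter expression, controlled by NF-kB response elements in ME-180 cells, was quantified fluorometrically via FRET disruption; cells at 2,000/well had been incubated with 23 nL test compound for 16 hr.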

[4] = qHTS assay for environmental chemicals that activate the Aryl hydrocarbon Receptor (AhR) signaling pathway (AID 651777); settings: 1A2-DRE human hepatoma cells, luciferase, 24 h; activation: active compounds read high; note: nearly all actives have a fitted effect of over 15% in size; note: potency is the fitted concentration of half-maximal effect; for activation: % of control where 0% means no effect
In short: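 Luminescence read-out: One-Glo added for 30 min at RT after 24 hr compound treatment (37 C, 5% CO2) of human hepatoma cells expressing a DRE/CYP1A2 promoter–luciferase reporter; increased signal indicates AhR activation.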

[5] = molecular target: Peroxisome proliferator-activated receptor alpha (Homo sapiens) (UniProt Q07869); assay: qHTS assay for small molecule agonists of the peroxisome proliferator-activated receptor alpha (PPARalpha) signaling pathway (AID 651778); settings: PathHunter PPARalpha complementation, chemiluminescence, 6 h; max response: active compounds read high; note: potency is the fitted concentration of half-maximal effect; for max response: % of control where 0% means no effect
In short: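 Cells plated at 2,000/well and held overnight at 37 C, 5% CO2, then compound added by pin tool for 6 hr; after PathHunter detection reagent and 60 min at room temperature, chemiluminescence from enzyme complementation was read.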

[6] = molecular target: Tumor necrosis factor (Homo sapiens) (UniProt P01375); assay: qHTS assay to identify small molecules that stimulate Tumor Necrosis Factor-alpha (TNF-alpha) secretion (AID 651757; active = well fitted curve in the direction sought with a large enough effect in the signal ratio; the % refers to the signal ratio; note: potency is the fitted concentration of half-maximal effect)
In short: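 THP-1 cells, 3000/well; compound 17 hrs, 37 C; add cryptate/XL665 anti-TNF-alpha antibody pair; 3 hr RT; TR-FRET (HTRF) read of secreted TNF-alpha. Quantitative HTS format.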

[7] = molecular target: Arylsulfatase A (Homo sapiens) (UniProt P15289); assay: qHTS screen for enhancers of Arylsulfatase A (ASA1): LOPAC Validation Assay (AID 720538); note: 0% is about no effect
In short: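 Cell-based enhancement test: residual ASA activity in SV40-transformed I179S patient fibroblasts is measured by pNCS turnover (0.5mM final, 14h, room temperature) following 48h compound incubation; higher fluorescence indicates activation.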

[8] = qHTS assay for small molecule disruptors of the mitochondrial membrane potential - 1 hr assay (AID 651754; calls by dose curve; note: potency is the fitted concentration of half-maximal effect; nearly all actives have a fitted effect of over 35% in size)
In short: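 Read-out: dye fluorescence at 490 nm ex/535 nm em (monomers) and 540 nm ex/590 nm em (aggregates) in HepG2 cells. Compound exposure 1 hr at 37C, followed by 30 min dye loading.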

[9] = qHTS assay for small molecule disruptors of the mitochondrial membrane potential - 5 hr assay (AID 651755; calls by dose curve; note: potency is the fitted concentration of half-maximal effect; nearly all actives have a fitted effect of over 40% in size); settings: JC-1-type ratio dye
In short: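 Seed HepG2 overnight, add compound, incubate 5 hr at 37C and 5% CO2, stain 30 min with Mito-MPS, then measure monomer (490/535 nm) and aggregate (540/590 nm) fluorescence.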

[10] = molecular target: Nuclear receptor ROR-gamma (Homo sapiens) (UniProt P51449); assay: qHTS assay for small molecule antagonists of the retinoid-related orphan receptor gamma (ROR-gamma) signaling pathway (AID 651802); note: nearly all actives have a fitted effect of over 60% in size; note: potency is the fitted concentration of half-maximal effect
In short: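 Luciferase read-out: ONE-Glo luminescence after 30 min at room temperature, following 16hr doxycycline induction at 37C, 5% CO2 of CHO cells with TET-inducible ROR and RORE-LUC reporter; decreased luminescence = reduced reporter activity.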

[11] = qHTS assay to identify small molecules that stimulate interleukin-8 (IL-8) secretion (AID 651758; active = well fitted activation curve with a large enough effect in the signal ratio; the % refers to the signal ratio; note: 0% is about no effect)
In short: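 Quantitative HTS in THP-1 monocytic cells at 2000 cells per well, with 16 hrs compound incubation at 37 C. IL-8 in the medium was then quantified by HTRF immunoassay, read after 1-3 hrs at room temperature.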

Sequence of Tumor necrosis factor (Homo sapiens) (P01375 whole entry, looked up): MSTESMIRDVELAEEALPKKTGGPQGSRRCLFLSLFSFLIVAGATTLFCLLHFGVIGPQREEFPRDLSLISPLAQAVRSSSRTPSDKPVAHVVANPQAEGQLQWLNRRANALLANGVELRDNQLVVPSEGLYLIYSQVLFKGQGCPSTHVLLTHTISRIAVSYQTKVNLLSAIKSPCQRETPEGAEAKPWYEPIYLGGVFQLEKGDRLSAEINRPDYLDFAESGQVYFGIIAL
Sequence of Peroxisome proliferator-activated receptor alpha (Homo sapiens) (Q07869 whole entry, looked up): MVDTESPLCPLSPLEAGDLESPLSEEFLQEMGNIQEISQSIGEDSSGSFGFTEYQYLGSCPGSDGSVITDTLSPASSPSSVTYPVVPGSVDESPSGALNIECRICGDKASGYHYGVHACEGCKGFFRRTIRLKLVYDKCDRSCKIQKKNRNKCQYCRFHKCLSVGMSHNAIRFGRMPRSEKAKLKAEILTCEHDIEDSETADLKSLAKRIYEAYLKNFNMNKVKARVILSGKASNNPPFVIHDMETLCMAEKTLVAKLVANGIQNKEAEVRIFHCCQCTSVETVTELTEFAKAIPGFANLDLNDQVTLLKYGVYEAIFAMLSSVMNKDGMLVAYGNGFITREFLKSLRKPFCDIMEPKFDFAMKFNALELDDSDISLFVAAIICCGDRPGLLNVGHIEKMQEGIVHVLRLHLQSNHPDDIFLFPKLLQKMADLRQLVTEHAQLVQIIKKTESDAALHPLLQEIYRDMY
Sequence of Nuclear receptor ROR-gamma (Homo sapiens) (P51449 whole entry, looked up): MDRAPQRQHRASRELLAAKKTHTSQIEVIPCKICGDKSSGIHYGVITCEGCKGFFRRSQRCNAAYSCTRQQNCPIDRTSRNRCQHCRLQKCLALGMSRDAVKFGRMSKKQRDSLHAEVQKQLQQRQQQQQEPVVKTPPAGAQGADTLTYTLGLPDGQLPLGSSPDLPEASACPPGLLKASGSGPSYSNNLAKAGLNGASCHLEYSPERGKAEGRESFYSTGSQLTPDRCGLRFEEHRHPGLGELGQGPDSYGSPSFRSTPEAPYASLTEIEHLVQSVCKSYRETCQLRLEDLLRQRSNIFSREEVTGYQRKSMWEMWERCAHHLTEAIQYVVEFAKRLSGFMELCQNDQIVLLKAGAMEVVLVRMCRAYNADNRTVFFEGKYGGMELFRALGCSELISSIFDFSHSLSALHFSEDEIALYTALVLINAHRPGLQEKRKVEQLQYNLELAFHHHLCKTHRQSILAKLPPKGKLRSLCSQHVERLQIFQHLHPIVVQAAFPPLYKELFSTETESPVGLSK
Sequence of Arylsulfatase A (Homo sapiens) (P15289 whole entry, looked up): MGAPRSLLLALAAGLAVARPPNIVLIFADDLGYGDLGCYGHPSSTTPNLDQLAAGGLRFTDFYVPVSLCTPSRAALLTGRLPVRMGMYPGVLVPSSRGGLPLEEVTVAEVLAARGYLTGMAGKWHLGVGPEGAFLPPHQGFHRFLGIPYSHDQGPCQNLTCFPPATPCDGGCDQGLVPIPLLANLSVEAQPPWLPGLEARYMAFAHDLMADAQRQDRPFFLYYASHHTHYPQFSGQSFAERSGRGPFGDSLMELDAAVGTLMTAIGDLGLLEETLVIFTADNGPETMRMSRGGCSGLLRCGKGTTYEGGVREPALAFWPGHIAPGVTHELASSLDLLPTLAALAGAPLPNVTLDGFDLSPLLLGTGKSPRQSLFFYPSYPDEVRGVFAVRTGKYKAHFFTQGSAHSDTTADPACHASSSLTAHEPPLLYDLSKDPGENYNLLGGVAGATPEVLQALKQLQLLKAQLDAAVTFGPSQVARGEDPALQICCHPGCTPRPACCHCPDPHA

CCC(=O)O[C@H]1CC[C@H]2[C@@H]3CCC4=CC(=O)CC[C@]4(C)[C@H]3CC[C@]12C
Potency [1]: inactive
activation [2]: -1.29%
activation [3]: -1.92%
activation [4]: -0.665%
max response [5]: -1.43%

Oc1c(Br)cc(Br)cc1Br
Potency [1]: 42.2 µM (active)
activation [3]: -2.42% and -0.471%
Potency [6]: inactive
activation [4]: 1.96% and 1.41%
Potency [5]: 39.8 µM (active) and 35.5 µM (active)

COCC(=O)N(c1c(C)cccc1C)C(C)C(=O)OC (stereo not given)
Potency [1]: inactive
activation [2]: -5.17%
activation [4]: 3.48%
max response [5]: -1.66%

CCOC(=O)Nc1ccc(NCc2ccc(F)cc2)nc1N
Potency [7]: inactive

N#Cc1nn(-c2c(Cl)cc(C(F)(F)F)cc2Cl)c(N)c1S(=O)C(F)(F)F (stereo not given)
Potency [1]: 61.1 µM (active)
activation [4]: 2.36%
max response [5]: -0.478%

Oc1ccc(Cl)cc1Cc1cc(Cl)ccc1O
Potency [1]: 18.8 µM (active)
activation [3]: 2.23%
Potency [8]: 10.6 µM (active)
Potency [9]: 11.9 µM (active)
max response [5]: 4.36%

CC[n+]1c(-c2ccccc2)c2cc(N)ccc2c2ccc(N)cc21
Potency [1]: 33.5 µM (active)
Potency [2]: 8.91 µM (active)
Potency [9]: 11.9 µM (active)
Potency [6]: 37.6 µM (active)
activation [4]: 11.3%
max response [5]: -2.33%
Potency [10]: inactive

CNC(=O)Oc1cccc2ccccc12
Potency [1]: 33.5 µM (active) and 17.2 µM (active)
activation [2]: 1.34%
activation [3]: 0.189% and -3.62%
Potency [6]: inactive
Potency [11]: inactive
Potency [4]: 39.8 µM (active) and 35.5 µM (active)
max response [5]: -0.498% and -1.3%
Potency [10]: inactive

CCCCCCCCCCCCCCCC[n+]1ccccc1
Potency [1]: 10.6 µM (active)
Potency [10]: 1.19 µM (active)
